UBC13 inh – blocks human UBC13 polyubiquitin chain formation | AID 485273 | 0.47% of 330,000 active | P61088 | TR-FRET | inhibition, % at 20 µM; in the data active means inhibition above about 45%, passing the limit was not always enough
HGIII-sPLA2 inh – Blocks human group III sPLA2 activity; Q9NZ20; QFRET BODIPY PC-A2 liposome hydrolysis, fluorescence; AID 743126; 0.56% of 370,000 active; inhibition, % at 12.2 µM;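 active means inhibition above mean plus 3 SD of compounds lying within the high and low control bounds, cut at about 19% in these data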;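 further: 0% = median of test compound wells and 100% = no enzyme DMSO wells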
Target sequence (Q9NZ20 whole entry, looked up): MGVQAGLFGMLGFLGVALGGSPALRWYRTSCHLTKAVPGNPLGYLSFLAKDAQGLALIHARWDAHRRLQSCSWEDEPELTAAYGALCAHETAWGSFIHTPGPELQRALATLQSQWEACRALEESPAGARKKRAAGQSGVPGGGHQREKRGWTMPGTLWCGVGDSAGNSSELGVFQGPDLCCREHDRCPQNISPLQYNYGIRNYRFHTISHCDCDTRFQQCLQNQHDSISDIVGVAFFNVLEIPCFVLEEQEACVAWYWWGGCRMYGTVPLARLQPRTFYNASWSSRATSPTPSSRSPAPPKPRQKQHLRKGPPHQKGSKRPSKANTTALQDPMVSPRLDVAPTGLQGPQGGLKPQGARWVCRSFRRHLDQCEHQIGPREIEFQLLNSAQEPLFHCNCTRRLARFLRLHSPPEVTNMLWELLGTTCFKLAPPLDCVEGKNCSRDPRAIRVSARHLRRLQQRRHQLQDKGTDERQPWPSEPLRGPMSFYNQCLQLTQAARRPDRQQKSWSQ
NR3A LBD binder – NR3A (human) ligand-binding domain modulation | 2.5% of 340,000 active | Tm shift relative to glycine control, % at 25 µM | NR3A LBD differential scanning fluorimetry, Tm shift; 0% = protein alone, 100% = glycine-bound protein;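 active means melting temperature shift of at least 10% of the positive control shift, at one fixed dose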
SUMO HTRF inh – blocks human SUMOylation mediated by UBC9. HTRF SUMOylation assay, SAE1/SAE2 + UBC9, in vitro. inhibition, % at 35 µM. 0.36% of 290,000 active. AID 2006; in the data active means inhibition above about 50%, passing the limit was not always enough
Target sequence (P63279 whole entry, looked up): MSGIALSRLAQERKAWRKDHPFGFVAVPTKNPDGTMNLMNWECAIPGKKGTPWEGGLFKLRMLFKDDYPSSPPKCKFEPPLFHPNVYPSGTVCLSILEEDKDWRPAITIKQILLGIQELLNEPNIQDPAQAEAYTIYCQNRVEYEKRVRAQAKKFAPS
hGIII sPLA2 conf – human GIII-sPLA2 inhibition, confirmation; shares compounds with HGIII-sPLA2 inh; recombinant hGIII-sPLA2, BODIPY PC-A2 QFRET fluorescence; inhibition, % at 12.2 µM; 34% of 2,000 active; AID 743280;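 active means mean inhibition across triplicates above the hit cutoff set in the earlier primary screen, cut at about 19% in these data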;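 further: 0% = enzyme with DMSO and 100% = DMSO wells lacking enzyme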
BODIPY interf – 535nm fluorescence interference, HGIII-sPLA2 counter-screen | shares compounds with HGIII-sPLA2 inh | BODIPY FL product fluorescence interference, QFRET | inhibition, % at 12.2 µM | 8.5% of 2,000 active;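 active means average inhibition above the solvent-only control mean plus 3 SD, cut at about 6% in these data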;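 further: 0% = DMSO with substrate plus product and 100% = DMSO with substrate alone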
BODIPY interf DR – interferes with 535nm fluorescence in dose response counter-screen; shares compounds with HGIII-sPLA2 inh; BODIPY FL product fluorescence interference, cell-free; IC50, µM; 240 tested, under 10 active; AID 743455;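 active means IC50 at or below 10 µM; inactive means IC50 above 10 µM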
* = called active by the depositor. Only some compounds are listed: those with a hit (about 3.3% of all), similar ones and a draw of the others.

Screening COc1ccc2c(c1)C[C@@H]1CC(C)(C)CN1S2(=O)=O returned HGIII-sPLA2 inh 1.6.
Screening Cc1cccc(Cn2c(=O)n(CCCC(=O)NCc3ccco3)c(=O)c3ccccc32)c1 returned UBC13 inh 14.4, HGIII-sPLA2 inh 0.0, NR3A LBD binder -0.1 and SUMO HTRF inh 8.5.
`O=C(Nc1ccccc1)C1C2CCCCC21` (stereo not given) gave UBC13 inh 3.2, HGIII-sPLA2 inh -3.8, NR3A LBD binder -1.8 and SUMO HTRF inh 1.5.
Screening CCN(CC)C(=O)/C=C/c1ccccc1 returned UBC13 inh -2.9, HGIII-sPLA2 inh 19.8*, NR3A LBD binder 0.6, hGIII sPLA2 conf -2.5 and BODIPY interf -3.8.
COC(=O)[C@]12C[C@H](CC(=O)NCc3ccc(OC)c(OC)c3)C(=O)N(Cc3ccco3)C1=C[C@H](COCc1ccccc1)O[C@@H]2C was read as HGIII-sPLA2 inh -7.1.
`CC(C)C(N)c1csc(Nc2nncc3ccccc23)n1` (stereo not given) gave HGIII-sPLA2 inh 20.0*, hGIII sPLA2 conf 6.5 and BODIPY interf -15.9.
`O=C(Nc1ccc(F)cc1)c1ccc2ncsc2c1` gave UBC13 inh 3.6, HGIII-sPLA2 inh -4.2, NR3A LBD binder 0.0 and SUMO HTRF inh -7.0.
`CC1CC(C)(C)NC(=S)N1CC(=O)NCc1ccccc1Cl` (stereo not given) gave UBC13 inh -4.3, HGIII-sPLA2 inh 30.0*, NR3A LBD binder -12.2, SUMO HTRF inh 13.2, hGIII sPLA2 conf 9.2 and BODIPY interf 0.6.
For Oc1ccc(CNc2ccc(C(F)(F)F)cc2F)c2cccnc12 the results were HGIII-sPLA2 inh 8.7.
`Cc1cc(-n2c(SCC(=O)NCc3cccs3)nc3n[nH]c(C)c3c2=N)ccc1Cl` gave UBC13 inh 22.8, HGIII-sPLA2 inh 1.6, NR3A LBD binder 4.3 and SUMO HTRF inh -1.7.
Screening CCC(=O)NC(=S)Nc1ccc(OC)cc1OC returned UBC13 inh -13.6, HGIII-sPLA2 inh 21.2*, NR3A LBD binder -1.5, SUMO HTRF inh 3.5, hGIII sPLA2 conf 0.3 and BODIPY interf -6.7.
Cc1cc2nc(-c3ccc[nH]c3=O)n(Cc3ccccc3F)c2cc1C was read as HGIII-sPLA2 inh 19.3*, NR3A LBD binder -3.7, SUMO HTRF inh 27.4, hGIII sPLA2 conf -2.3 and BODIPY interf -12.8.
Screening C[C@@H]1C[C@H](O)c2cc(Cl)ccc2N1 returned UBC13 inh 2.7, HGIII-sPLA2 inh -5.2, NR3A LBD binder -1.2 and SUMO HTRF inh 11.5.
Screening O=C(NNC(=S)Nc1ccc(Cl)cc1)c1ccccc1OC(F)F returned UBC13 inh -19.7, HGIII-sPLA2 inh 23.6*, NR3A LBD binder 0.5, SUMO HTRF inh -27.5, hGIII sPLA2 conf 28.0* and BODIPY interf 8.5*.
O=C(NN=Cc1ccc2c(c1)OCO2)c1ccccc1 was read as HGIII-sPLA2 inh -1.8 and NR3A LBD binder -0.8.
Screening CCOC(=O)c1cc2sccc2n1CC(=O)Nc1ccc(OC)cc1OC returned UBC13 inh 5.4, HGIII-sPLA2 inh 20.9*, NR3A LBD binder 2.0, SUMO HTRF inh 2.9, hGIII sPLA2 conf -25.4 and BODIPY interf -17.9.
`CCCCNC(=O)C1c2ccccc2OCC(=O)N1CC(F)(F)F` (stereo not given) gave HGIII-sPLA2 inh 20.3*, hGIII sPLA2 conf -4.7 and BODIPY interf -6.2.
`COc1cccc(C(=O)NNC(=O)c2ccc3ccccc3c2O)c1` gave UBC13 inh 1.5, HGIII-sPLA2 inh 24.6*, NR3A LBD binder -1.2, hGIII sPLA2 conf 14.1 and BODIPY interf 0.2.
COC(=O)[C@]12C[C@H](CC(=O)NCCc3ccccc3OC)C(=O)N(CCc3ccc(OC)c(OC)c3)C1=C[C@H](C(C)C)O[C@@H]2C1CC1 was read as HGIII-sPLA2 inh -6.7.
For CCCCN1C(=N)N([C@@H](C)CN2CCC[C@H]2CN2C(N)=NC[C@@H]2Cc2ccccc2)C[C@H]1[C@H](C)CC the results were UBC13 inh 18.7, HGIII-sPLA2 inh -1.3 and NR3A LBD binder -0.2.
For O=C(CSc1nc2ccccc2[nH]1)N1CCN(C(=O)c2ccco2)CC1 the results were UBC13 inh 7.7, HGIII-sPLA2 inh 19.2*, NR3A LBD binder 0.5, SUMO HTRF inh -4.5, hGIII sPLA2 conf 0.7 and BODIPY interf -4.5.
For C[C@@H](O[Si](c1ccccc1)(c1ccccc1)C(C)(C)C)[C@H]1C(=O)N[C@H](Cc2cn(S(=O)(=O)c3ccccc3)c3ccccc23)C(=O)N1C the results were HGIII-sPLA2 inh 7.0.
Cc1ccc(NC(=S)N(CCCN2CCOCC2)Cc2cccs2)c(C)c1 was read as UBC13 inh -4.6, HGIII-sPLA2 inh 16.0, NR3A LBD binder -0.1 and SUMO HTRF inh 10.0.
Screening Cc1ccc(C)c(NC(=S)NCCc2c[nH]c3ccccc23)c1 returned UBC13 inh -1.8, HGIII-sPLA2 inh 7.5, NR3A LBD binder 2.9 and SUMO HTRF inh 9.4.
Screening COc1ccc(NCc2ccc([N+](=O)[O-])s2)c(OC)c1 returned HGIII-sPLA2 inh 24.8*, NR3A LBD binder -4.2, SUMO HTRF inh 61.9, hGIII sPLA2 conf 13.0 and BODIPY interf 3.2.
For COc1cc(/C=C/C(=O)NNC(=O)c2cccc(S(=O)(=O)N(C)C)c2)cc(OC)c1OC the results were UBC13 inh -0.9, HGIII-sPLA2 inh -1.8 and NR3A LBD binder 0.6.
C#CCNC(=O)C[C@H]1C(=O)N(CCCOC)C2=CCCC[C@@]21C(=O)OCC was read as HGIII-sPLA2 inh 2.3.
`CC(C)[C@H](NC(=O)c1ccccc1)C(=O)N1CCC[C@H]1C(=O)NCc1ccccc1` gave HGIII-sPLA2 inh -0.5.
For CCCC[C@H]1C2CC(OC(=O)Nc3ccccc3Cl)C(C2)[C@H]2CCCCN21 (stereo not given in full) the results were HGIII-sPLA2 inh 13.2.
Screening COc1cccc2sc(NNC(=O)C3COc4ccccc4O3)nc12 (stereo not given) returned UBC13 inh -21.4, HGIII-sPLA2 inh 22.5*, NR3A LBD binder -1.6, SUMO HTRF inh -51.5, hGIII sPLA2 conf 23.9* and BODIPY interf -2.5.
`Cn1c(CSCc2ccc(Cl)cc2)n[nH]c1=S` gave UBC13 inh 3.3, HGIII-sPLA2 inh 19.6*, NR3A LBD binder -1.6, SUMO HTRF inh 3.7, hGIII sPLA2 conf 18.3 and BODIPY interf -2.7.

Assay outcomes as filed in PubChem.
